Assay [1] can be described thus: A CellTox Green Cytotoxicity Assay to monitor cytotoxicity in HepG2 cells - 0 hour (AID 1224882). Note: nearly all actives have a fitted effect of over 35% in size. The essentials:
(§1)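 Real-time cytotoxicity: fluorescence of a cell-impermeant cyanine dye binding DNA of dead HepG2 cells, measured repeatedly (0–40 h) during compound exposure at 37 C. Cells seeded 600/well with reagent, dosed after 5 h.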

A short description of assay [2]: A CellTox Green Cytotoxicity Assay to monitor cytotoxicity in HepG2 cells - 32 hour (AID 1224883). Note: nearly all actives have a fitted effect of over 50% in size. Note: potency is the fitted concentration of half-maximal effect. Summed up:
as §1

Assay [3] is described as follows: A CellTox Green Cytotoxicity Assay to monitor cytotoxicity in HEK293 cells - 8 hour (AID 1224884). Note: nearly all actives have a fitted effect of over 35% in size. Summed up:
(§2)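 Fluorescence from a DNA-binding dye excluded by viable cells was measured repeatedly in the same HEK293 wells (600 cells/well) during continuous compound exposure at 37 C. Each assay gives one read point: 0, 8, 16, 24, 32 or 40 h.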

The nature of assay [4]: qHTS RealTime-Glo MT Cell Viability Assay in HepG2 cells - 16 hour (AID 1224885). Note: nearly all actives have a fitted effect of over 50% in size. The essentials:
(§3)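 HepG2 cells (600/well) were dispensed with RealTime-Glo reagents, incubated 5 h at 37 °C, then treated with compounds in DMSO for up to 40 h. Nonlytic NanoLuc luminescence reflecting viable cells was read at each stated time point.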

Assay [5] can be described thus: qHTS RealTime-Glo MT Cell Viability Assay in HEK293 cells - 8 hour (AID 1224887). Note: nearly all actives have a fitted effect of over 50% in size. Note: potency is the fitted concentration of half-maximal effect. The essentials: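 Luminescence, which tracks viable cell number through reduction of the prosubstrate to a NanoLuc substrate, was read over continuous 37 C culture. Cells (600/well) were premixed with reagent and rested 5 h before 23 nL of compound in DMSO was pinned.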
Assay [6] in a line: A CellTox Green Cytotoxicity Assay to monitor cytotoxicity in HEK293 cells - 16 hour (AID 1224888). Note: nearly all actives have a fitted effect of over 35% in size. Summed up: as §2
Assay [7] is described as follows: qHTS RealTime-Glo MT Cell Viability Assay in HepG2 cells - 0 hour (AID 1224889). Note: nearly all actives have a fitted effect of over 50% in size. The essentials: as §3
Assay [8] in a line: A CellTox Green Cytotoxicity Assay to monitor cytotoxicity in HepG2 cells - 8 hour (AID 1224890). Note: nearly all actives have a fitted effect of over 45% in size. The essentials: as §1
A short description of assay [9]: qHTS assay to identify small molecule antagonists of the estrogen receptor alpha (ER-alpha) signaling pathway using the BG1 cell line in the presence of 0.1 nM 17-beta-estradiol - cell viability counter screen (AID 1259241). Note: nearly all actives have a fitted effect of over 40% in size. The essentials:
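Measures cytotoxicity alongside the ER-alpha antagonist readout: VM7Luc4E2 cells, charcoal-stripped serum, 0.1 nM 17beta-estradiol final, 22 hr compound incubation at 37C, CellTiter-Fluor fluorescence.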

The nature of assay [10]: qHTS RealTime-Glo MT Cell Viability Assay in HEK293 cells - 24 hour (AID 1224886). Note: nearly all actives have a fitted effect of over 50% in size. Note: potency is the fitted concentration of half-maximal effect. The essentials:
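HEK293 cells seeded with NanoLuc/prosubstrate reagent, rested 5 h at 37 C, then dosed and kept at 37 C up to 40 h. Nonlytic real-time luminescence from viable cells read at 0, 8, 16, 24, 32 and 40 h.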

For 26 molecules, outcome and Potency results are on record in PubChem BioAssay (Tox21).

Results filed as inconclusive are left out. Active and inactive are the calls of the source. Calls come from the whole dose curve; as a rule, active = well fitted curve in the direction sought with a large enough effect in the repeat runs; inconclusive = weak or mixed curves; inactive = no such curve, though single readings can be large; an effect the other way counts as inactive or inconclusive.

Turning to `ClCCOCOCCCl`, the outcome in assay [1] and in [9] was inactive. Also, the Potency entry in [2], in assay [3], in [4], in assay [5], in assay [6] and in [7] was “inactive” throughout. Also, the Potency entry in [8] is “inactive”.
With `BrCCCCCCBr`, the molecule was classed as inactive in assay [1] and in [9]. Further, the Potency result in assay [2], in assay [3], in assay [4], in assay [5], in assay [6] and in assay [7] was “inactive” each time. The Potency result in [8] is “inactive”.
Turning to `CC(C)(C)OC(=O)c1ncn2c1[C@@H]1CCCN1C(=O)c1c(Br)cccc1-2`, the molecule was called inactive in [1] and in assay [9]. The Potency entry in assay [2], in assay [3], in [4], in assay [5], in assay [6] and in assay [7] was “inactive” each time. The Potency result in assay [8] was “inactive”.
`O=P(O)(Oc1ccccc1)Oc1ccccc1`: the outcome in assay [1] and in [9] was inactive. Also, the Potency result in [2], in [3], in assay [4], in assay [5], in assay [6] and in assay [7] was “inactive” throughout. Further, in assay [8], the Potency result was “inactive”.
On to `CC(=O)Nc1cc([As](=O)(O)O)ccc1O`, for which the molecule was classed as inactive in assay [1] and in [9]. In addition, the Potency entry in assay [2], in assay [3], in assay [4], in [5], in [6] and in assay [7] was “inactive” each time. The Potency entry in [8] was “inactive”.
Consider `CCCCOC(=O)c1ccccc1C(=O)O`, for which the call in [1] and in [9] was inactive. The Potency result in assay [2], in assay [3], in assay [4], in assay [5], in [6] and in [7] was “inactive” in each case. For the same molecule, the Potency result in assay [8] is “inactive”.
Turning to `CCC/C(=N\OCC)C1=C(O)CC(CC(C)SCC)CC1=O` (stereo unspecified), the molecule was classed as inactive in assay [1] and in assay [9]. Further, the Potency result in [2], in [3], in assay [4], in assay [5], in [6] and in assay [7] was “inactive” in each case. Further, the Potency result in assay [8] is “inactive”.
As to `CCN(CC)C(=O)[C@@H]1C=C2c3cccc4[nH]cc(c34)C[C@H]2N(C)C1`, the result in [1] was inactive. In addition, the Potency entry in assay [2], in [3], in assay [4], in assay [5], in assay [6] and in assay [7] was “inactive” throughout. Further, the Potency entry in [8] was “inactive”.
Turning to `CCS(=O)(=O)CCSP(=O)(OC)OC`, the outcome in assay [1] and in assay [9] was inactive. The Potency result in assay [2], in assay [3], in assay [4], in assay [5], in assay [6] and in assay [7] was “inactive” in each case. Besides, in assay [8], the Potency entry is “inactive”.
For `CCOC(=O)C(c1c(O)c2ccccc2oc1=O)c1c(O)c2ccccc2oc1=O`, the call in assay [1] and in assay [9] was inactive. Moreover, the Potency entry in assay [2], in assay [3], in assay [4], in assay [5], in [6] and in [8] was “inactive” each time.
As for `COC(=O)c1ccccc1S(=O)(=O)NC(=O)Nc1nc(C)cc(C)n1`, the result in assay [1] and in assay [9] was inactive. Moreover, the Potency entry in assay [2], in [3], in [4], in [5], in [6] and in assay [7] was “inactive” throughout. In addition, in assay [8], the Potency result is “inactive”.
For `CNC(=O)Oc1c(C(C)(C)C)cc(C)cc1C(C)(C)C`, the outcome in assay [1] and in [9] was inactive. The Potency result in assay [2], in assay [3], in [4], in [5], in [6] and in assay [7] was “inactive” throughout. In addition, the Potency entry in assay [8] was “inactive”.
As for `Oc1c(Cl)cccc1Cl`, the result in assay [1] and in assay [9] was inactive. The Potency result in assay [2], in assay [3], in [4], in [5], in [6] and in [7] was “inactive” in each case. Also, the Potency entry in assay [8] was “inactive”.
In the case of `CC(C)CP(=S)(S)CC(C)C`, in [1], the outcome was inactive. Further, the Potency result in assay [2], in assay [3], in assay [4], in [5], in [7] and in assay [8] was “inactive” throughout.
As for `Cc1ccccc1CO[C@@H]1C[C@@]2(C(C)C)CC[C@]1(C)O2`, the outcome in assay [1] and in [9] was inactive. In addition, the Potency entry in [2], in [3], in [4], in [5], in assay [6] and in assay [7] was “inactive” each time. The Potency entry in assay [8] is “inactive”.
With `O=C(Nc1ccccc1)c1ccccc1I`, the molecule was called inactive in assay [1] and in assay [9]. In addition, the Potency entry in [2], in [3], in assay [4], in [5], in assay [6] and in [7] was “inactive” throughout. The Potency result in [8] is “inactive”.
In the case of `COc1ccc2c(c1OC)CN1CCc3cc4c(cc3C1C2)OCO4` (stereo unspecified), the molecule was called inactive in [1] and in assay [9]. Also, the Potency result in assay [2], in assay [3], in assay [4], in assay [5], in [6] and in assay [7] was “inactive” in each case. Besides, the Potency result in assay [8] is “inactive”.
As for `C[C@H]1CCC[C@H](O)CCCCCc2cc(O)cc(O)c2C(=O)O1`, the result in assay [1] and in [9] was inactive. For the same molecule, the Potency result in [3], in [4], in assay [6], in assay [7] and in [8] was “inactive” throughout. In addition, in assay [5], the Potency was 27.7 µM (active).
For `CC(CC(C#N)(c1ccccc1)c1ccccc1)N(C)C` (stereo unspecified), the molecule was classed as inactive in [1] and in [9]. The Potency result in [3], in [4], in [5], in [6], in assay [7] and in assay [8] was “inactive” each time.
`CC(C(O)c1ccccc1)N(C)C/C=C/c1ccccc1` (stereo unspecified): the result in [1] was inactive. The Potency result in assay [3], in assay [4], in assay [10], in assay [5], in [6] and in assay [7] was “inactive” in each case. Besides, the Potency entry in [8] was “inactive”.
With `ClC(Cl)C(Cl)Cl`, the call in assay [1] was inactive. Also, the Potency entry in [3], in assay [4], in [10], in assay [5], in [7] and in assay [8] was “inactive” each time.
With `COc1cccc2c1cc([N+](=O)[O-])c1c(C(=O)O)cc3c(c12)OCO3`, the outcome in assay [1] was inactive. For the same molecule, the Potency result in assay [3], in assay [4], in assay [5], in assay [6] and in assay [8] was “inactive” in each case. In addition, the Potency in assay [10] was 3.09 µM (active).
Consider `COC(=O)C1=CCCN(C)C1`, for which the call in [1] was inactive. The Potency entry in assay [3], in [4], in assay [10], in assay [5], in assay [7] and in [8] was “inactive” in each case.
For `c1coc(-c2nc3ccccc3[nH]2)c1`, the molecule was called inactive in assay [1] and in [9]. For the same molecule, the Potency entry in assay [2], in [3], in assay [4], in assay [7] and in [8] was “inactive” throughout.
As for `CCCCOC(=O)c1ccccc1N`, the molecule was called inactive in assay [1] and in assay [9]. Moreover, the Potency entry in assay [3], in assay [4], in [5], in [7] and in [8] was “inactive” each time.
Consider `C=CCC1=C(C)[C@@H](OC(=O)[C@@H]2[C@@H](C=C(C)C)C2(C)C)CC1=O`, for which the call in assay [1] was inactive. In addition, the Potency in assay [2] is 49 µM (active); in assay [10] it was 12.3 µM (active); in assay [5] it was 6.92 µM (active). The Potency entry in assay [3], in assay [6], in [7] and in [8] was “inactive” in each case.
